Laboratory results from PubChem BioAssay AID602340 (Broad Institute, 2012).
Among all 330,000 compounds or so, about 2,600 (0.79%) were called active. The entries come from a sample that favours actives as a whole. A number with no mark means an inactive call.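 The calls were made as follows: active = mean ATP rescue above about 67%, or every replicate alone reaching that limit (limit read from the data, passing the limit was not always enough); inconclusive = no clear call, values can overlap the other calls; inactive = mean under the limit and some replicate under it.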

Test: protection of differentiated C2C12 cells from simvastatin – single point, plate reader, primary screen (AID 602340);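 also: myotubes were challenged with 10 µM simvastatin during compound exposure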
Conditions: C2C12 myotubes + simvastatin, ATP luminescence, 48 h; at 7.49 µM; active compounds read high; scaled: DMSO 0, geranylgeraniol control 100
Work on `CC(C)C#Cc1ccc2c(c1)O[C@@H](CN(C)C(=O)CN(C)C)[C@@H](C)CN([C@H](C)CO)S2(=O)=O` yielded a rescue of ATP level of -17.5%. `C[C@H](CO)N1C[C@H](C)[C@H](CN(C)C(=O)C2CCOCC2)Oc2ncc(-c3ccccc3)cc2C1=O` showed a rescue of ATP level of -10.6%. In the case of `CC(C)NC(=O)N(C)C[C@H]1Oc2ccc(N(C)C)cc2C(=O)N([C@@H](C)CO)C[C@H]1C`, the rescue of ATP level is reported as 70.4% (active). With `CN1CCN(CCCNC(=O)c2ccc(/C=C3\Oc4ccccc4N(Cc4ccc(Cl)cc4)C3=O)cc2)CC1` the rescue of ATP level was 88.6% (active). With `Cc1noc(C)c1NC(=O)N(C)C[C@H]1Oc2ccc(NC(=O)Cn3cnnn3)cc2CC(=O)N([C@H](C)CO)C[C@@H]1C` the rescue of ATP level was 3.98%. For `CCC1(CC)NC(=O)N(CC(=O)OCC(=O)Nc2ccc(C(F)(F)F)cc2)C1=O`, the rescue of ATP level was 115% (active). With `CCOC(=O)c1cc2ccccc2n1CC(=O)c1ccccc1` the rescue of ATP level was 14.7%. With `COc1ccc(-c2cc(C(=O)Nc3ccccc3O)c3ccccc3n2)cc1` the rescue of ATP level was 14.3%. In the case of `O=C(c1ccc2c(c1)C(=O)N(c1ccc(Cl)cc1)C2=O)N1CCN(c2ccccn2)CC1`, the rescue of ATP level is reported as 135% (active). With `Cc1cc(NC(=O)c2cc(-c3cccs3)on2)nn1Cc1ccc(Cl)cc1` the rescue of ATP level was 143% (active). With `O=C(NCc1ccco1)C1CCCN(S(=O)(=O)c2cnc[nH]2)C1` (stereo unspecified) the rescue of ATP level was -4.96%. In the case of `CC(=O)c1c(C)n(-c2ccc(C)cc2)c2ccc(O)cc12`, the rescue of ATP level is reported as -0.235%. For `Cn1c(N)c(C(=O)COC(=O)COc2ccc(Cl)cc2)c(=O)n(C)c1=O`, the rescue of ATP level was 9.73%. In the case of `CC(C)CC#Cc1cnc2c(c1)C(=O)N([C@H](C)CO)C[C@H](C)[C@H](CN(C)CC1CCOCC1)O2`, the rescue of ATP level is reported as 17.7%. In the case of `CC(C)NC(=O)Nc1ccc2c(c1)CC(=O)N([C@@H](C)CO)C[C@@H](C)[C@@H](CN(C)S(=O)(=O)c1ccccc1)O2`, the rescue of ATP level is reported as -17%. For `C[C@@H]1CN([C@H](C)CO)C(=O)c2cccc(NS(=O)(=O)c3ccc(F)cc3)c2O[C@@H]1CN(C)C(=O)Nc1ccc(F)cc1`, the rescue of ATP level was 3.07%. Molecule `COCC#Cc1ccc2c(c1)O[C@H](CN(C)Cc1ccc3c(c1)OCO3)[C@H](C)CN([C@H](C)CO)S2(=O)=O` has a rescue of ATP level of 15.6%. Molecule `Cc1noc(C)c1NC(=O)N[C@H]1CC[C@H](CC(=O)N2CCCCC2)O[C@@H]1CO` has a rescue of ATP level of 0.234%. With `O=S1(=O)CCN2C(=N1)SC1=C2CCN(Cc2ccccc2)C1` the rescue of ATP level was 121% (active). Work on `CCOC(=O)C1CCN(C(=O)COc2cccc3ccccc23)CC1` yielded a rescue of ATP level of -0.757%. In the case of `C[C@H](CO)N1C[C@H](C)[C@@H](CN(C)Cc2ccc(-c3ccccc3)cc2)Oc2ccc(NC(=O)CCC(F)(F)F)cc2CC1=O`, the rescue of ATP level is reported as 74.7% (active). `C[C@H]1CN([C@@H](C)CO)C(=O)c2cc(-c3cccc(C(=O)N(C)C)c3)cnc2O[C@H]1CN(C)S(=O)(=O)c1ccccc1` gave a rescue of ATP level of -7.9%. For `Cc1ccc(S(=O)(=O)N(CC(O)CN2CCCCC2)c2cccc([N+](=O)[O-])c2)cc1` (stereo unspecified), the rescue of ATP level was 5.45%. For `CCOc1ccc(-c2nc(C)sc2CC(=O)O)cc1`, the rescue of ATP level was 87.4% (active). With `CCOc1ccc(CCNC(=O)Nc2ccccc2)cc1OCC` the rescue of ATP level was 1.69%. Work on `O=C(CCl)NNc1nc(-c2ccccc2)c2cc(Cl)ccc2n1` yielded a rescue of ATP level of 16.4%. For `O=C(c1cccnc1)N1CC[C@@H]2[C@@H](CO)Nc3ccc(-c4ccccc4)cc3[C@@H]21`, the rescue of ATP level was 2.73%. Work on `O=C(C[C@@H]1CC[C@@H]2[C@H](COC[C@H](O)CN2C(=O)Nc2cccc(Cl)c2)O1)NCCCN1CCOCC1` yielded a rescue of ATP level of -20.2%. With `COc1ccc2[nH]c(=O)c(CN(CC3CCCO3)C(=O)Nc3ccccc3)cc2c1` (stereo unspecified) the rescue of ATP level was -11.6%. In the case of `C[C@H]1CN([C@@H](C)CO)C(=O)c2c(c3ccccc3n2C)-c2ccccc2CO[C@H]1CN(C)C(=O)Nc1ccc(F)cc1`, the rescue of ATP level is reported as 19.1%. `O=C(Nc1nnc(Cc2ccc(Cl)cc2)s1)c1cccnc1` gave a rescue of ATP level of 0.36%. `N#Cc1ccc(Oc2ccc(C(F)(F)F)cc2NC(=O)c2ccc(F)cc2)cc1` gave a rescue of ATP level of -5.87%. With `COc1cccc(C(O)c2nc(-c3ccc(C)c(C)c3)cs2)c1` (stereo unspecified) the rescue of ATP level was 8.62%. For `C[C@@H]1CCCCO[C@H](CN(C)C(=O)Nc2cccc3ccccc23)[C@H](C)CN([C@H](C)CO)C(=O)c2cc(NS(=O)(=O)c3cccs3)ccc2O1`, the rescue of ATP level was 28.4%. Molecule `COc1ccc(C(=O)Nc2ccc3c(c2)OC[C@H](C)N(C(C)=O)C[C@@H](C)[C@@H](OC)CN(C)C3=O)cc1` has a rescue of ATP level of -4.78%. Molecule `CCC(CC)c1nnc(NC(=O)C2CCN(C(=O)c3ccco3)CC2)s1` has a rescue of ATP level of -3.16%. `Cc1cc(=O)n2c3c(cccc13)CCC2` gave a rescue of ATP level of 0.243%. Work on `C[C@H](CO)N1C[C@H](C)[C@H](CN(C)Cc2ccncc2)Oc2ccc(NS(=O)(=O)c3cn(C)cn3)cc2C1=O` yielded a rescue of ATP level of -11.2%. `C[C@@H]1CCCCO[C@H](CN(C)S(C)(=O)=O)[C@@H](C)CN([C@H](C)CO)C(=O)c2cc(NS(=O)(=O)c3ccc(Cl)cc3)ccc2O1` showed a rescue of ATP level of -21.9%. In the case of `OCCCNC(c1ccccc1)c1ccc(O)cc1` (stereo unspecified), the rescue of ATP level is reported as 116% (active). Work on `O=C(C[C@H]1CC[C@@H](NC(=O)Nc2cc(F)ccc2F)[C@@H](CO)O1)NCc1ccncn1` yielded a rescue of ATP level of -2.36%. Molecule `O=C(N[C@@H]1CC[C@@H](CCNS(=O)(=O)Cc2ccccc2)O[C@@H]1CO)c1ccccc1F` has a rescue of ATP level of -15%. `Cc1ccccc1-n1c(SCC(=O)Nc2cccc3ccccc23)nc(O)cc1=O` showed a rescue of ATP level of 7.58%. For `C[C@H]1CCCCO[C@H](CN(C)Cc2ccccc2)[C@@H](C)CN([C@@H](C)CO)C(=O)c2cc(NS(C)(=O)=O)ccc2O1`, the rescue of ATP level was 0.662%. With `CCOc1ccc(NC(=O)c2ccc(NC(=O)COC(=O)c3ccc(NC(=O)CC#N)cc3)cc2)cc1` the rescue of ATP level was -8.99%. For `COc1ccc(NC(=O)N(C)C[C@H]2Oc3ccc(N(C)C)cc3C(=O)N([C@H](C)CO)C[C@H]2C)cc1`, the rescue of ATP level was 34.1%. Work on `C[C@H]1CN([C@@H](C)CO)C(=O)c2cc(C#CC3CCCC3)cnc2O[C@H]1CN(C)C(=O)c1ccncc1` yielded a rescue of ATP level of -53.3%. Work on `C[C@H]1CN([C@@H](C)CO)S(=O)(=O)c2ccc(Br)cc2O[C@H]1CN(C)C(=O)C1CC1` yielded a rescue of ATP level of 4.28%. In the case of `Cc1cc(C)c2c(-n3cccc3)c(C(=O)NNS(=O)(=O)c3ccc(F)cc3)sc2n1`, the rescue of ATP level is reported as 7.07%. For `CC(C)COC(=O)C1C2C=CC3(CN(C(C)c4ccc(Br)cc4)C(=O)C13)O2` (stereo unspecified), the rescue of ATP level was 4.94%. `CCCCCC(=O)Nc1ccc(S(=O)(=O)Nc2ccc(Cl)nn2)cc1` showed a rescue of ATP level of -2.2%. Work on `CO[C@@H]1CN(C)C(=O)c2ccc(NS(=O)(=O)c3cccc(Cl)c3)cc2OC[C@H](C)NC[C@H]1C` yielded a rescue of ATP level of 0.734%. For `Cn1c(=O)c2c(nc(CN3CCOCC3)n2Cc2ccccc2)n(C)c1=O`, the rescue of ATP level was 2.6%. With `COc1ccc(C(=O)NC(=S)Nc2ccccc2N2CCN(S(C)(=O)=O)CC2)cc1OC` the rescue of ATP level was 103% (active). For `Cc1ccc(SCC(=O)NNC(=O)c2ccc(S(C)(=O)=O)cc2)cc1`, the rescue of ATP level was 90% (active). In the case of `CCOc1ccccc1C(=O)NC1CC2CCCC(C1)N2Cc1ccccc1` (stereo unspecified), the rescue of ATP level is reported as 97.4% (active). `COc1cccc(NC(=O)N(C)C[C@@H]2Oc3ncc(Br)cc3C(=O)N([C@@H](C)CO)C[C@H]2C)c1` showed a rescue of ATP level of 17.2%. Molecule `CCCNC(=O)N1[C@H](CNC(C)=O)[C@@H](c2ccc(C3=CCCC3)cc2)[C@@H]1CO` has a rescue of ATP level of 17.7%. `O=C(N[C@H]1C=C[C@@H](CC(=O)N2CCCCC2)O[C@@H]1CO)c1ccc2c(c1)OCO2` showed a rescue of ATP level of -0.462%. Work on `C[C@H]1CN([C@@H](C)CO)C(=O)c2cc(NC(=O)C3CCCCC3)ccc2O[C@H]1CN(C)C(=O)Nc1ccccc1` yielded a rescue of ATP level of 6.29%. `C[C@@H]1CCCCO[C@H](CN(C)S(=O)(=O)c2cn(C)cn2)[C@H](C)CN([C@@H](C)CO)C(=O)c2cc(NC(=O)Nc3ccc(C(F)(F)F)cc3)ccc2O1` showed a rescue of ATP level of 0.993%. With `CN1c2ccccc2-c2nc3ccccc3n2C1c1ccco1` (stereo unspecified) the rescue of ATP level was 96.4% (active). In the case of `C[C@H](CO)N1C[C@H](C)[C@@H](CN(C)C(=O)Nc2ccccc2)Oc2ccc(N(C)C)cc2C1=O`, the rescue of ATP level is reported as 4.49%. With `COc1ccc(-c2cc(C(=O)n3cnc4ccccc43)c3ccccc3n2)cc1` the rescue of ATP level was 87.1% (active). `C/C=C/c1ccc2c(c1)O[C@H](CN(C)C(=O)C1CCCCC1)[C@@H](C)CN([C@@H](C)CO)S2(=O)=O` showed a rescue of ATP level of 2.75%. In the case of `O=C(C[C@@H]1C=C[C@H](NC(=O)c2ccc3c(c2)OCO3)[C@H](CO)O1)NCc1ccc(Oc2ccccc2)cc1`, the rescue of ATP level is reported as 8.65%. Molecule `O=C(O)C1CC=C(Cl)CC1C(=O)NCc1ccccc1` (stereo unspecified) has a rescue of ATP level of -8.07%. Molecule `N#CCC(=O)Nc1ccc(C(=O)OCC(=O)Nc2sc3c(c2C#N)CCCC3)cc1` has a rescue of ATP level of 4.12%. For `COc1cccc(S(=O)(=O)Nc2ccc3c(c2)C(=O)N(C)C[C@@H](OC)[C@H](C)CN(C(=O)Cc2cccnc2)[C@H](C)CO3)c1`, the rescue of ATP level was 7.32%. In the case of `CCC(=O)Nc1ccccc1N1CCN(S(C)(=O)=O)CC1`, the rescue of ATP level is reported as 5.38%. With `COc1ccccc1-c1cn(CC[C@H]2CC[C@@H](NC(=O)Cc3ccccn3)[C@@H](CO)O2)nn1` the rescue of ATP level was 5.82%. `CO[C@H]1CN(C)C(=O)c2ccc(NS(C)(=O)=O)cc2OC[C@@H](C)N(Cc2ccccc2)C[C@@H]1C` gave a rescue of ATP level of 7.75%. Work on `CC=Cc1ccc2n(c1=O)C[C@@H]1[C@@H](CO)[C@H](C(=O)NCC(F)(F)F)N(CCc3ccccc3)[C@H]21` (mixture of isomers) yielded a rescue of ATP level of -10.8%. `CC(C)NC(=O)Nc1ccc2c(c1)CC(=O)N([C@H](C)CO)C[C@H](C)[C@@H](CN(C)C(=O)Nc1ccc(F)cc1)O2` showed a rescue of ATP level of -12.6%. Work on `CCOC(=O)Nc1ccc(NC(=O)OCC)cc1` yielded a rescue of ATP level of -0.0995%. Work on `Cn1c(SCC(=O)Nc2ccc(Cl)cc2)nc(O)cc1=O` yielded a rescue of ATP level of 21.6%.
